# From the supplement of paper PMC10646978
# ± gives the standard deviation.
# Assays:
# Settings in all cases: modulator concentration 10 µM
# [1] = test system: RAW-Dual (murine macrophage reporter line); assay: NF-kB reporter (SEAP) activity fold change vs agonist alone; higher = enhanced NF-kB activity
# Method in brief: (§1)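 Overnight stimulation with a PRR agonist followed pre-incubation for 1 hour at 37 °C with compound at 10 μM final. This was done in RAW-Dual murine macrophage reporter cells seeded at 50 000 per well in 384-well plates. NF-κB (SEAP, QUANTI-Blue absorbance at 620 nm) and IRF (Lucia luciferase, QUANTI-Luc luminescence) were read from the supernatant. Each reporter's fold change relative to the mean agonist-only control on the same plate was averaged over replicate plates.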
# [2] = test system: RAW-Dual (murine macrophage reporter line); assay: IRF reporter (Lucia luciferase) activity fold change vs agonist alone; higher = enhanced IRF activity
# Method in brief: as §1
# [3] = test system: RAW-Dual (murine macrophage reporter line); assay: viability score (confluency relative to resting cells, overnight) (fraction); higher = more viable, active = viable (0.7 or more)
# Method in brief: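 RAW-Dual macrophages in 384-well plates were exposed overnight to compound at 10 μM final. Confluency was imaged with IncuCyte, and two confluency masks were generated with IncuCyte software over all imaged wells. The viability score is confluency expressed relative to resting cells. Compounds were called viable if both masks exceeded 70% of resting cells.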
# [4] = agonist: CpG ODN 1826 0.5 ug/mL
Structure (SMILES),"NF-kB reporter [1, 4]",NF-kB reporter ([1]; agonist: LPS 0.1 ug/mL),NF-kB reporter ([1]; agonist: MPLA […]),IRF reporter ([2]; agonist: 3'3'-cGAMP 10 ug/mL),IRF reporter ([2]; agonist: LPS 0.1 ug/mL),IRF reporter ([2]; agonist: MPLA […]),viability score [3]
CCN1CC(CCN2CCOCC2)C(c2ccccc2)(c2ccccc2)C1=O.Cl.O (configuration not stated),1 ± 0.15,1.19 ± 0.24,1.79 ± 0.72,0.919 ± 0.028,1.37 ± 0.43,1.03 ± 0.083,1 (active)
Cc1nc(SCC(=O)N2CCCCCC2)[nH]c(=O)c1C,1.15 ± 0.077,1.17 ± 0.14,0.909 ± 0.04,1 ± 0.064,1.07 ± 0.14,0.977 ± 0.3,1 (active)
O=C(CCCC(=O)Nc1ccc(Cl)c(Cl)c1)Nc1ccc(Cl)c(Cl)c1,0.964 ± 0.076,1.02 ± 0.062,0.914 ± 0.068,0.963 ± 0.029,1.41 ± 0.13,1.13 ± 0.14,1.01 (active)
O=C(O[C@@H]1C[C@@H]2C[C@@H]3C[C@H](C1)N2CC3=O)c1c[nH]c2ccccc12 [Prestw-1510],0.575 ± 0.048,0.718 ± 0.056,0.697 ± 0.043,0.931 ± 0.04,0.958 ± 0.055,0.958 ± 0.18,1 (active)
COCCCOc1ccnc(CS(=O)c2nc3ccccc3[nH]2)c1C (configuration not stated),1.24 ± 0.3,1.07 ± 0.098,1.11 ± 0.11,0.839 ± 0.029,1.22 ± 0.13,1.28 ± 0.23,0.98 (active)
COCCCNC(=O)CSc1ccc(Cl)cc1,1.07 ± 0.17,0.974 ± 0.11,0.952 ± 0.13,0.889 ± 0.063,1.12 ± 0.28,1.1 ± 0.13,1 (active)
COc1ccc(CNc2oc(-c3ccc(COc4ccccc4C)o3)nc2C#N)cc1,1.48 ± 0.11,1.31 ± 0.074,2.3 ± 0.054,1.3 ± 0.073,0.887 ± 0.1,1.34 ± 0.32,0.934 (active)
O=C(c1ccc(F)c(F)c1Nc1ccc(I)cc1F)N1CC(O)([C@@H]2CCCCN2)C1,0.155 ± 0.0087,0.0529 ± 0.0032,0.123 ± 0.012,0.871 ± 0.029,4.08 ± 0.27,1.81 ± 0.16,0.0873 (inactive)
CC(Oc1cccc(Cl)c1)C(=O)NCc1ccncc1 (configuration not stated),0.955 ± 0.098,1.09 ± 0.071,1.07 ± 0.091,0.985 ± 0.057,1.24 ± 0.13,0.988 ± 0.11,1.02 (active)
Cn1nc(-c2ccc(F)cc2)cc1C(=O)NCC1(CO)CC1,0.865 ± 0.037,1.04 ± 0.1,1.03 ± 0.056,1.03 ± 0.049,1.09 ± 0.32,1.23 ± 0.33,1.02 (active)
CC1=C(C(=O)Nc2ccc(C)cn2)C(c2ccccc2Cl)C2=C(CCCC2=O)N1 (configuration not stated),1.01 ± 0.12,0.983 ± 0.062,0.847 ± 0.053,1.02 ± 0.034,1.43 ± 0.12,1.1 ± 0.08,1.01 (active)
CC(C)CN(C[C@@H](O)[C@H](Cc1ccccc1)NC(=O)O[C@H]1CO[C@H]2OCC[C@H]21)S(=O)(=O)c1ccc(N)cc1.CCO,1.7 ± 0.13,1.11 ± 0.063,1.7 ± 0.042,0.998 ± 0.056,0.982 ± 0.12,1 ± 0.081,0.996 (active)
CN(C)c1nc(CNC(=O)CSc2nc3ccccc3o2)nc(N(C)C)n1,1.01 ± 0.07,1.13 ± 0.12,1.01 ± 0.067,0.959 ± 0.048,1.05 ± 0.063,1 ± 0.078,0.979 (active)
OCc1ccccc1OC1OC(CO)C(O)C(O)C1O (configuration not stated),1.13 ± 0.27,1.07 ± 0.094,1.05 ± 0.069,0.889 ± 0.03,1.22 ± 0.23,1.13 ± 0.19,1 (active)
CCN(CC)CCNC(=O)c1ccc(N)cc1.Cl,0.962 ± 0.14,0.935 ± 0.4,0.887 ± 0.052,0.952 ± 0.029,1.29 ± 0.3,1.29 ± 0.097,0.993 (active)
CC(=O)Nc1nnc(CCS(=O)(=O)c2ccc(Br)cc2)s1,0.951 ± 0.054,1.05 ± 0.064,0.93 ± 0.079,0.908 ± 0.032,1.46 ± 0.094,1.16 ± 0.12,1.01 (active)
CN(C)c1nc(CNS(C)(=O)=O)nc(N2CCOCC2)n1,0.908 ± 0.047,0.916 ± 0.091,1.02 ± 0.071,1.08 ± 0.049,1.07 ± 0.18,1.14 ± 0.38,1.02 (active)
Cc1nnsc1C(=O)Nc1ccccc1C(F)(F)F,1.1 ± 0.084,0.954 ± 0.077,1 ± 0.048,0.969 ± 0.039,0.993 ± 0.11,0.929 ± 0.15,1 (active)
N#CC1=C(NC(=S)NC(=O)c2ccccc2)c2ccccc2CC12CCCC2,0.535 ± 0.03,0.918 ± 0.07,0.717 ± 0.042,0.792 ± 0.033,1.63 ± 0.1,1.26 ± 0.2,0.982 (active)
Cc1ccc(C(=O)N(CCCN)[C@@H](c2nc3cc(Cl)ccc3c(=O)n2Cc2ccccc2)C(C)C)cc1,0.186 ± 0.034,0.318 ± 0.13,0.59 ± 0.089,0.209 ± 0.057,0.52 ± 0.23,0.241 ± 0.09,0.0279 (inactive)
CC(=O)Nc1ccc(C(=O)Nc2ccccc2)c(NC(C)=O)c1,1.11 ± 0.088,0.852 ± 0.14,1.09 ± 0.051,0.726 ± 0.035,0.875 ± 0.087,0.747 ± 0.071,0.997 (active)
CC(C)(C)c1ccc(C(=O)Nc2nc3ccc([N+](=O)[O-])cc3s2)cc1,1.06 ± 0.085,1.05 ± 0.072,1 ± 0.035,1.04 ± 0.23,0.986 ± 0.074,1.1 ± 0.11,1 (active)
Cc1ccc(=O)n(-c2ccccc2)c1,0.979 ± 0.079,0.981 ± 0.098,0.968 ± 0.038,0.979 ± 0.077,0.975 ± 0.13,0.976 ± 0.092,1 (active)
CCc1sc2sncc2c1Br,0.199 ± 0.022,0.817 ± 0.06,1.17 ± 0.11,0.315 ± 0.014,0.713 ± 0.14,0.549 ± 0.076,0.895 (active)
O=C(O)C=Cc1ccc(S(=O)(=O)NCc2cccnc2)cc1,0.751 ± 0.077,0.82 ± 0.049,1.02 ± 0.091,1.02 ± 0.062,1.46 ± 0.098,1.72 ± 0.19,1.01 (active)
CC(=O)Oc1cccc2c1C(=O)c1c(OC(C)=O)cc(C(=O)O)cc1C2=O,1.14 ± 0.088,1.04 ± 0.077,1.01 ± 0.049,0.971 ± 0.068,0.954 ± 0.033,0.939 ± 0.12,1 (active)
